Common to all, as to experiment: log2 fold change, soluble protein after heating vs DMSO (PISA); higher = thermal stabilisation; K562 cells, 10 uM, 30 min; active = over 0.2 and 3.5 SD of the protein, either way, in both replicates (recomputed)
One experiment has as its target ZW10 (UniProt O43264). A digest of the protocol:
(§1)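 Aliquots of K562 cells (2×10^6 cells/mL) treated with 10 μM compound for 30 min were heated for 3 min over 48°C-58°C. After pooling and extraction in PBS with 0.5% NP-40 at 4°C, soluble protein from a 21,000xg, 90 min spin was quantified by TMTpro 16plex LC-MS/MS with channel sums equalised. Thermal stability is expressed against control samples, from duplicates, as a log2 fold change.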

The target in a further experiment is ZWILCH (UniProt Q9H900). The method in brief:
as §1

A further experiment has as its target ZYG11B (UniProt Q9C0D3). The method in brief: as §1

This is an account of results in the supplement of paper PMC10849652.

About 7,900 targets were measured; listed, in parts, are those with a hit and a random draw of the rest. About 0.6% of all pairs of compound and target were hits. A number with no mark means an inactive call.

Sequence of ZWILCH (Q9H900 whole entry, looked up): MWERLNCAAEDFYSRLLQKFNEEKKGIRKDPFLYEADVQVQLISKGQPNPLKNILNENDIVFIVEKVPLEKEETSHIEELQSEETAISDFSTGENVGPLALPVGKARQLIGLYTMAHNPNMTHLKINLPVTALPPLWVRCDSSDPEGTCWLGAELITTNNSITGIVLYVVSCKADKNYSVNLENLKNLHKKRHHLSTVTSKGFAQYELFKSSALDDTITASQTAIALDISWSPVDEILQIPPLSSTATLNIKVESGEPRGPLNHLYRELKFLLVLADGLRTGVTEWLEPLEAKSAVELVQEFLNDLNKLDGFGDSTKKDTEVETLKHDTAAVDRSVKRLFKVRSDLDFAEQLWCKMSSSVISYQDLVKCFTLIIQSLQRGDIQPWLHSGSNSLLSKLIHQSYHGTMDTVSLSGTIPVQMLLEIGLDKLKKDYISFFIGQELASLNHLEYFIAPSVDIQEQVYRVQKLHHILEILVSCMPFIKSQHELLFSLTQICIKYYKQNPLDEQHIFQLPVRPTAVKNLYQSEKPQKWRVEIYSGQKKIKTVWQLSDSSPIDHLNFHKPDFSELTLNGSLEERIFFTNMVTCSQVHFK
Sequence of ZYG11B (Q9C0D3 whole entry, looked up): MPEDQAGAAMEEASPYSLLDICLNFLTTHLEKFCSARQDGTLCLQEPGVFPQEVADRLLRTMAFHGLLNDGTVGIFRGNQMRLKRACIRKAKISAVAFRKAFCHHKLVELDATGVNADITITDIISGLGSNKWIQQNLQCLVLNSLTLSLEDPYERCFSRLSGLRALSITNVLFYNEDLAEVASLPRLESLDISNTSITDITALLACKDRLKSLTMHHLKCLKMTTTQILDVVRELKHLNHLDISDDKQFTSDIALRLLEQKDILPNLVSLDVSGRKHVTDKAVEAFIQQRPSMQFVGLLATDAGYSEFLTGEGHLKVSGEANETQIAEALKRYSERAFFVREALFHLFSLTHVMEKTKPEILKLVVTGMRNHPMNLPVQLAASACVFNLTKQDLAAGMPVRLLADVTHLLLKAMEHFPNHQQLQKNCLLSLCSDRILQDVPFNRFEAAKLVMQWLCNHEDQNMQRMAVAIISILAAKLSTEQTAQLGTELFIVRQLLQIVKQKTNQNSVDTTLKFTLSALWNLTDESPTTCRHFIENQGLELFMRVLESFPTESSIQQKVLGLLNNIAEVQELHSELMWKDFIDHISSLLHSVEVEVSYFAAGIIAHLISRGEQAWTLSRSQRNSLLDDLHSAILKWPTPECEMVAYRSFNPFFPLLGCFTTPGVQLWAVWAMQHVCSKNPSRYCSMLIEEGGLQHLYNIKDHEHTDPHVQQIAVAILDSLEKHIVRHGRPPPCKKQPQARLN
Sequence of ZW10 (O43264 whole entry, looked up): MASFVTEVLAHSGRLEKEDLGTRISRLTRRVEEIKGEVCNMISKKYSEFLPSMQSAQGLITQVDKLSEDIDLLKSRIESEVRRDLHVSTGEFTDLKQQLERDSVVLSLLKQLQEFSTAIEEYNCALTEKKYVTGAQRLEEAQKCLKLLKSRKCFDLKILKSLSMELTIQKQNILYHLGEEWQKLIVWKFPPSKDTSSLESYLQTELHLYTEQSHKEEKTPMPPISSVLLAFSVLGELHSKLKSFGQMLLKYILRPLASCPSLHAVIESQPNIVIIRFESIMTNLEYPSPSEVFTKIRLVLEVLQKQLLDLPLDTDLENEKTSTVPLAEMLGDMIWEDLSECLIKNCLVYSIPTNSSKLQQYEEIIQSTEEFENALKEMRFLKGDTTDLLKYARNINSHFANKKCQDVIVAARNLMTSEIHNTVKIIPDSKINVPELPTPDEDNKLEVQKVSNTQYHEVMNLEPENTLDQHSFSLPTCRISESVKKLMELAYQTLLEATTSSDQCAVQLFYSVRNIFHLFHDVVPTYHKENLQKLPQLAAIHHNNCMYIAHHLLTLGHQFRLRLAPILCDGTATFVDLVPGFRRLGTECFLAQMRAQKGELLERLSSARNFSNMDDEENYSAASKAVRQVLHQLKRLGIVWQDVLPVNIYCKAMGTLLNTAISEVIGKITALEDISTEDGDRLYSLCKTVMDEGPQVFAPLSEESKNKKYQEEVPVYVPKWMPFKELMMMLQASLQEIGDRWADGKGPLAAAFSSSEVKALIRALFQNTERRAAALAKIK

`Cc1cccc(-c2[nH]c(C(C)(C)C)nc2-c2ccc3nccnc3c2)n1`: the log2 fold change in the experiment with ZW10 was 0.006; in the experiment with ZWILCH, 0; with ZYG11B, -0.039.
Consider `NC1(c2ccc(-c3nc4ccn5c(=O)[nH]nc5c4cc3-c3ccccc3)cc2)CCC1`, for which the log2 fold change with ZW10 was -0.141; with ZWILCH it was -0.097; with ZYG11B it was -0.087.
Take `Cn1cc(-c2ccc3nnc(C(F)(F)c4ccc5ncccc5c4)n3n2)cn1`: the log2 fold change with ZW10 is -0.069; in the experiment with ZWILCH, -0.069; with ZYG11B, 0.
Turning to `CN1CCN(CCOc2cc(OC3CCOCC3)c3c(Nc4c(Cl)ccc5c4OCO5)ncnc3c2)CC1` [saracatinib], the log2 fold change is -0.031 in the experiment with ZW10, -0.012 with ZWILCH and -0.051 with ZYG11B.
For the compound `Cc1ccc(-n2nc(C(C)(C)C)cc2NC(=O)Nc2ccc(OCCN3CCOCC3)c3ccccc23)cc1` [doramapimod], the log2 fold change with ZW10 is 0.048; with ZWILCH, -0.002; with ZYG11B, 0.036.
As for `O=C(CCCCCCNC(=O)c1cnc(N(c2ccccc2)c2ccccc2Cl)nc1)NO` [citarinostat], the values for the log2 fold change with ZW10, with ZWILCH and with ZYG11B were 0.033, 0.104 and -0.043, respectively.
In the case of `COC(=O)N[C@@H](C)CNc1nccc(-c2cn(C(C)C)nc2-c2cc(Cl)cc(NS(C)(=O)=O)c2F)n1` [encorafenib], the figures for the log2 fold change with ZW10, in the experiment with ZWILCH and with ZYG11B were 0.094, 0.076 and -0.055, respectively.
In the case of `CN1CCN(c2nc(C3=C(c4c[nH]c5ccccc45)C(=O)NC3=O)c3ccccc3n2)CC1` [sotrastaurin], the log2 fold change is -0.089 in the experiment with ZW10, -0.059 in the experiment with ZWILCH and 0.026 in the experiment with ZYG11B.
As to `CNC(=O)c1ccccc1Nc1nc(Nc2ccc(N3CCOCC3)cc2OC)ncc1Cl`, the figures for the log2 fold change in the experiment with ZW10, in the experiment with ZWILCH and with ZYG11B were 0.035, 0.027 and -0.016, respectively.
Consider `Cc1nc(Nc2n[nH]c3c2CN(C(=O)N[C@H](CN(C)C)c2ccccc2)C3(C)C)c2sccc2n1`, for which the log2 fold change with ZW10 was -0.11; in the experiment with ZWILCH it was -0.042; with ZYG11B, 0.026.
For `CN1CCc2c(c3ccccc3n2Cc2ccc(C(=O)NO)cc2)C1` [Tubastatin A], the log2 fold change with ZW10 is 0.031; with ZWILCH, -0.028; in the experiment with ZYG11B it was 0.04.
Take `C[C@@H](Oc1cc(-c2cnn(C3CCNCC3)c2)cnc1N)c1c(Cl)ccc(F)c1Cl` [crizotinib]: the log2 fold change with ZW10 was -0.137; in the experiment with ZWILCH, -0.068; with ZYG11B, -0.031.
As to `COC(=O)[C@H](CCSC)NC(=O)c1ccc(NC[C@@H](N)CS)cc1-c1ccccc1`, the log2 fold change in the experiment with ZW10 was -0.079; with ZWILCH it was -0.077; with ZYG11B, 0.013.
For `C#Cc1cccc(Nc2ncnc3cc(OCCOC)c(OCCOC)cc23)c1` [erlotinib], the log2 fold change in the experiment with ZW10 is 0.016; with ZWILCH, 0.009; in the experiment with ZYG11B it was -0.015.
For `CCn1c(C(=O)N(C2CC2)C2CC2)cc2c3c(ncn3C)c(Nc3cc(C)n(C)n3)nc21`, the log2 fold change with ZW10 is -0.06; with ZWILCH it was 0.021; in the experiment with ZYG11B, -0.017.
In the same order, the values of `COc1cc(C(=O)O)ccc1NC(=O)[C@@H]1N[C@@H](CC(C)(C)C)[C@](C#N)(c2ccc(Cl)cc2F)[C@H]1c1cccc(Cl)c1F` [idasanutlin] are -0.035, -0.051 and 0.01.
As to `COc1cccc2cc(-c3nc([C@H]4CC[C@H](C(=O)O)CC4)n4ncnc(N)c34)[nH]c12`, the log2 fold change in the experiment with ZW10 was -0.051; with ZWILCH it was -0.041; with ZYG11B it was 0.02.
On to `Cc1nc(Nc2ncc(C(=O)Nc3c(C)cccc3Cl)s2)cc(N2CCN(CCO)CC2)n1` [dasatinib], for which the figures for the log2 fold change with ZW10, in the experiment with ZWILCH and with ZYG11B were -0.124, -0.05 and -0.017, respectively.
Turning to `CC(C)(O)CC(=O)NCCn1ccc2ncnc(Nc3ccc(Oc4cccc(C(F)(F)F)c4)c(Cl)c3)c21`, the log2 fold change with ZW10 is -0.027; with ZWILCH, 0.012; in the experiment with ZYG11B, -0.017.
The corresponding values for `Cn1cc(-c2ccc3c(c2)CCN3C(=O)Cc2cccc(C(F)(F)F)c2)c2c(N)ncnc21` are -0.076, -0.057 and 0.063.
On to `c1cn2cc(-c3ccc4cn[nH]c4c3)nc(Nc3ccc(N4CCOCC4)cc3)c2n1` [entospletinib], for which the values for the log2 fold change in the experiment with ZW10, with ZWILCH and with ZYG11B were 0.063, 0.022 and 0.068, respectively.
Regarding `O=C1NC(=O)/C(=C\c2ccc3nccnc3c2)S1`, the figures for the log2 fold change with ZW10, with ZWILCH and with ZYG11B were -0.009, 0.056 and -0.084, respectively.
`CNC(=O)c1ccc(Nc2ncc(C(F)(F)F)c(NCc3nccnc3N(C)S(C)(=O)=O)n2)cc1` [defactinib]: the figures for the log2 fold change with ZW10, in the experiment with ZWILCH and with ZYG11B were -0.083, -0.007 and -0.058, respectively.
Turning to `Cc1ccc(NC(=O)c2cccc(C(C)(C)C#N)c2)cc1Nc1ccc2ncn(C)c(=O)c2c1`, the log2 fold change with ZW10 is 0.015; in the experiment with ZWILCH, 0; in the experiment with ZYG11B, -0.006.
In the case of `NC(=O)c1ccc2nc(-c3ccc(Oc4ccc(Cl)cc4)cc3)[nH]c2c1`, the log2 fold change with ZW10 was -0.005; in the experiment with ZWILCH, -0.028; in the experiment with ZYG11B, 0.
As for `O=C1c2ccccc2-c2n[nH]c3cccc1c23`, the results for the log2 fold change in the experiment with ZW10, in the experiment with ZWILCH and with ZYG11B were -0.031, -0.007 and -0.033, respectively.
On to `CNCc1ccc(-c2[nH]c3cc(F)cc4c3c2CCNC4=O)cc1` [rucaparib], for which the log2 fold change is 0.128 in the experiment with ZW10, -0.051 with ZWILCH and 0.061 with ZYG11B.
On to `Fc1ccc(Cl)cc1-c1nc(Nc2ccncc2)c2nccnc2n1`, for which the log2 fold change is -0.04 with ZW10, -0.013 in the experiment with ZWILCH and 0.013 with ZYG11B.
As for `Cc1ccc(Sc2cncc3sc(C(N)=O)cc23)cc1`, the log2 fold change with ZW10 was 0.018; with ZWILCH, -0.068; with ZYG11B, -0.028.
Consider `Cc1ncc(-c2ccnc(Nc3ccc(S(C)(=O)=O)cc3)n2)n1C(C)C`, for which the log2 fold change was 0 in the experiment with ZW10, 0.071 with ZWILCH and 0.037 with ZYG11B.
Turning to `CN(C)CC(=O)Nc1ccc2[nH]c(=O)c3ccccc3c2c1`, the log2 fold change with ZW10 was 0.013; in the experiment with ZWILCH it was 0.051; in the experiment with ZYG11B, -0.003.
With `O=C(O)c1ccc2c(c1)nc(Nc1cccc(Cl)c1)c1ccncc12` [silmitasertib], the log2 fold change in the experiment with ZW10 is 0.083; in the experiment with ZWILCH, 0.059; in the experiment with ZYG11B it was 0.
For `Cc1ccc2c(=O)c3ccccc3n(CCCN)c2c1C`, the log2 fold change is 0.013 with ZW10, 0.013 with ZWILCH and 0.009 with ZYG11B.
Consider `Cn1cncc1[C@@](N)(c1ccc(Cl)cc1)c1ccc2c(c1)c(-c1cccc(Cl)c1)cc(=O)n2C` [tipifarnib], for which the log2 fold change with ZW10 is -0.087; with ZWILCH, -0.01; in the experiment with ZYG11B, 0.089.
As to `Nc1ccccc1NC(=O)c1ccc(CNC(=O)OCc2cccnc2)cc1` [entinostat], the log2 fold change in the experiment with ZW10 was 0.063; with ZWILCH, 0.002; with ZYG11B, 0.013.
Take `NC(=O)Nc1cc(-c2cccc(F)c2)sc1C(=O)N[C@H]1CCCNC1`: the log2 fold change with ZW10 was -0.021; in the experiment with ZWILCH, 0; with ZYG11B it was -0.033.
As for `COc1ccc(Cn2ccc3ccc(C(=O)NO)cc32)cc1`, the log2 fold change with ZW10 was -0.004; in the experiment with ZWILCH, 0.019; with ZYG11B, 0.052.
As to `FC(F)(F)c1ccc(/C=C/c2nc(COc3ccc(CCCCn4ccnn4)cc3)co2)cc1` [mubritinib], the log2 fold change with ZW10 is 0.028; with ZWILCH it was 0.037; with ZYG11B, 0.01.
As for `CN1CC[C@H](c2c(O)cc(O)c3c(=O)cc(-c4ccccc4Cl)oc23)[C@H](O)C1` [alvocidib], the values for the log2 fold change in the experiment with ZW10, in the experiment with ZWILCH and in the experiment with ZYG11B were -0.02, -0.034 and -0.055, respectively.
`CC[C@H](C)n1cc(C)c2c(C(=O)NCc3c(C)cc(C)[nH]c3=O)cc(-c3ccc(N4CCNCC4)nc3)cc21`: the log2 fold change with ZW10 is 0.077; in the experiment with ZWILCH, 0.048; with ZYG11B, 0.101.
The corresponding values for `CS(=O)(=O)N1CCN(Cc2cc3nc(-c4cccc5[nH]ncc45)nc(N4CCOCC4)c3s2)CC1` [pictilisib] are 0.005, -0.026 and 0.104.
The corresponding values for `CCCS(=O)(=O)Nc1ccc(F)c(C(=O)c2c[nH]c3ncc(-c4ccc(Cl)cc4)cc23)c1F` [vemurafenib] are 0.025, 0.04 and 0.048.
`O=C(Nc1nc2ccccc2n1CCN1CCOCC1)c1cccc([N+](=O)[O-])c1` [IRAK-1-4 Inhibitor I]: the log2 fold change was -0.076 with ZW10, -0.042 with ZWILCH and 0.044 with ZYG11B.
The corresponding values for `NC1(Cc2ccc(Cl)cc2)CCN(c2ncnc3[nH]ccc23)CC1` are -0.062, -0.049 and 0.055.
Regarding `CC[C@@H]1C(=O)N(C)c2cnc(Nc3ccc(C(=O)N[C@H]4CC[C@H](N5CCN(CC6CC6)CC5)CC4)cc3OC)nc2N1C(C)C` [volasertib], the log2 fold change with ZW10 is -0.399 (active); with ZWILCH it was -0.266 (active); in the experiment with ZYG11B it was 0.002.
As for `CS(=O)(=O)CCNCc1ccc(-c2ccc3ncnc(Nc4ccc(OCc5cccc(F)c5)c(Cl)c4)c3c2)o1` [lapatinib], the log2 fold change with ZW10 is -0.01; with ZWILCH, 0.018; in the experiment with ZYG11B, -0.05.
The corresponding values for `Cc1cc(Nc2cc(N3CCN(C)CC3)nc(Sc3ccc(NC(=O)C4CC4)cc3)n2)n[nH]1` [tozasertib] are 0.068, 0.041 and -0.031.
For the compound `Oc1cc(-c2nc(-c3ccccc3)[nH]c2-c2ccncc2)ccc1Cl`, the log2 fold change with ZW10 was -0.034; in the experiment with ZWILCH it was -0.002; with ZYG11B, 0.015.
Turning to `CO[C@H]1C[C@@H]2CC[C@@H](C)[C@@](O)(O2)C(=O)C(=O)N2CCCC[C@H]2C(=O)O[C@H]([C@H](C)C[C@@H]2CC[C@H](n3cnnn3)[C@H](OC)C2)CC(=O)[C@H](C)/C=C(\C)[C@@H](O)[C@@H](OC)C(=O)[C@H](C)C[C@H](C)/C=C/C=C/C=C/1C` [zotarolimus], the log2 fold change in the experiment with ZW10 was 0.023; with ZWILCH it was 0.046; with ZYG11B, 0.024.
